Data as given in PubChem BioAssay (NCI).
This is part of a sample that, as a whole, favours compounds with a hit. Of some 83,000 tested, about 20% had one in any assay.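 48-hour exposure, single concentration, 96-well plates; percent growth endpoint where 0 means no net growth. Active: below 10.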 Values without a mark were called inactive. Calls of active or inactive are those of the source.

Assays:
Assay in all cases: NCI-60 one-dose screen, 48 h (100 = growth as untreated, 0 = no growth, -100 = all killed)
Settings in all cases: 10 µM
SK-MEL-2 melanoma = system: SK-MEL-2 melanoma
SN12C renal = system: SN12C renal
UO-31 renal = system: UO-31 renal
TK-10 renal = system: TK-10 renal
ACHN renal = system: ACHN renal
CAKI-1 renal = system: CAKI-1 renal
A498 renal = system: A498 renal
CCRF-CEM leukemia = system: CCRF-CEM leukemia
MOLT-4 leukemia = system: MOLT-4 leukemia

Row | Compound | growth (SK-MEL-2 melanoma) | growth (SN12C renal) | growth (UO-31 renal) | growth (TK-10 renal) | growth (ACHN renal) | growth (CAKI-1 renal) | growth (A498 renal) | growth (CCRF-CEM leukemia) | growth (MOLT-4 leukemia)
1 | CCCCC(CC#N)(CCC)CCC | 102% | 106% | 90.6% | 92.7% | 102% | 90.3% | 103% | 94.7% | 97.5%
2 | COc1cc(-c2nc3ccc(C)cc3[nH]2)ccc1OCc1nnc(-c2ccc(CC(C)C)cc2)o1 | 97.3% | 92% | 77.8% | 119% | 107% | 95.1% | 81.8% | 80.3% | 82.4%
3 | COc1ccc(N2CCN(c3nc(-c4ccccc4)c(C#N)c(=O)[nH]3)CC2)cc1 | 120% | 96.7% | 71.4% | 115% | 99% | 98.6% | 87.9% | 80.1% | 93.5%
4 | c1ccc(COCC[P+](c2ccccc2)(c2ccccc2)c2ccccc2)cc1 | -14.8% (active) | 5.38% (active) | 46.9% | 8.09% (active) | 45.2% | 59.9% | -2.41% (active) | 2.79% (active) | -10.1% (active)
5 | Cc1ccc(C2C=C(c3ccc(Cl)cc3)N=C3SC=CN32)c(Br)c1 (stereo not given) | 105% | 94% | 57.8% | 125% | 91.8% | 65.1% | 87% | 55.7% | 64.9%
6 | CCCc1c(CC)c(=N)c2ccccc2n1C | 37.3% | 72.5% | 38.3% | 74.4% | 65.8% | 39.8% | 42.4% | 9.26% (active) | 0.122% (active)
7 | Nc1ccc(C2=CC(c3ccc(Cl)cc3)N3C=CSC3=N2)cc1 (stereo not given) | -49.9% (active) | -45.2% (active) | -96% (active) | -30.1% (active) | -100% (active) | -19.5% (active) | -93.5% (active) | -22.1% (active) | -11% (active)
8 | CCn1nc(-c2ccc(C(=O)OC)cc2)nc2c(=O)n(C)c(=O)nc1-2 | 96.6% | 76.6% | 49.9% | 85.7% | -53.4% (active) | 63.7% | 108% | 83.9% | 101%
9 | C[C@]12CC[C@H]3[C@@H](CC=C4C[C@@H](O)CC[C@@]43C)[C@@H]1CC[C@@H]2C(=O)C/C=N/O | 95.9% | 91.7% | -94.6% (active) | 99.5% | 89.4% | 83.2% | 90.1% | 71.8% | 69.2%
10 | FC(F)(F)c1ccc(-c2ncc(-c3ccc(C(F)(F)F)cc3)c(NCc3cc(C(F)(F)F)cc(C(F)(F)F)c3)n2)cc1 | 69.9% | 34.2% | 37.1% | 86.9% | 27.4% | 37.5% | 54.1% | 46.7% | 59.3%
11 | C=CCN1C(=O)/C(=C\c2ccc3c(c2)CCC3)SC1=S | 94.6% | 102% | 85.6% | 108% | 97.1% | 97.5% | 98.9% | 103% | 85.9%
12 | COc1cccc(-c2nnc(COc3ccc(-c4nc5ccccc5[nH]4)cc3OC)o2)c1 | 99.3% | 85.9% | 87.9% | 132% | 103% | 98.7% | 71.8% | 44.9% | 71.5%
13 | COc1ccc(C(=O)/C=C/c2cc(-c3ccc(OC)c(OC)c3)n[nH]2)cc1OC | 42.7% | -31.7% (active) | -95% (active) | -20.7% (active) | -70.9% (active) | -24.4% (active) | -40.7% (active) | 3.32% (active) | 1.44% (active)
14 | COc1ccc(-c2csc(NC(=O)CO[N+](=O)[O-])n2)cc1 | 81.6% | 102% | 83.1% | 106% | 101% | 95.2% | 126% | 97.9% | 93.1%
15 | COc1ccc(-c2[nH]ncc2/C=C/c2cc(C(F)(F)F)[nH]c(=O)n2)cc1 | 82.9% | 96.2% | 87.1% | 94.8% | 92.6% | 102% | 89.3% | 73% | 86%
16 | COc1cc(C2C(C#N)=C(c3c[nH]c4ccccc34)Nc3nc(N)[nH]c(=O)c32)cc(OC)c1OC (stereo not given) | 93.8% | 90.9% | 79.3% | 123% | 95% | 95.2% | 89.9% | 53.5% | 98.2%
17 | O=C(NC1CCN(Cc2ccccc2)CC1)c1cc(-c2ccncc2)nc2ccc(Cl)cc12 | 44.1% | 27.3% | 11.9% | 61.4% | 19.9% | 13.4% | 11% | 2.77% (active) | 7.58% (active)
18 | COc1cc(-c2nc3ccc(C)cc3[nH]2)ccc1OCC(=O)N=Nc1c(O)[nH]c2ccccc12 | -52.9% (active) | -61.8% (active) | 95.9% | 10.3% | 14% | -46.3% (active) | 75.5% | -50% (active) | -65% (active)
19 | CCOc1ccc2c(c1)CC[C@@H]1[C@@H]2CC[C@]2(C)[C@@H](O)[C@@H](O)C[C@@H]12 | 115% | 93.7% | 89.3% | 105% | 126% | 89.8% | 107% | 87.9% | 95.2%
20 | N=C(N)c1ccc(-c2ccc(-c3cccs3)s2)nc1 | 97.8% | 60.9% | 2.6% (active) | 47.3% | 56.7% | 34.2% | -25.6% (active) | 31.6% | 17.3%
21 | CC(=O)O[C@H]1CC[C@@]2(C)[C@@H](CC[C@@H]3[C@@H]2CC[C@]2(C)C=C(C=O)C[C@@H]32)C1 | 73.7% | 58.9% | 93% | 120% | 95% | 91% | 94.9% | -20.8% (active) | -29.1% (active)
22 | O=C(c1ccc(Cl)cc1)c1no[n+]([O-])c1C(=O)c1ccc(Cl)cc1 | 92% | 86.4% | -94.9% (active) | 84.1% | 39.7% | -68.6% (active) | 106% | -51.6% (active) | 68.2%
23 | CC(=O)[C@H]1CC[C@H]2[C@@H]3CC[C@@H]4CC=C(C=O)C[C@]4(C)[C@H]3CC[C@]12C | 99.3% | 93.4% | 84.8% | 85.2% | 92.4% | 88.5% | 76.8% | 82.6% | 72.8%
24 | COc1ccc(/C=C2\CCC3C(CCCC34OCCO4)C2=O)cc1 (stereo not given) | 88.4% | 96.8% | 80.5% | 95.3% | 93.6% | 80.2% | 106% | 79.1% | 78.2%
25 | CCc1ccc(Nc2cc(C)nc3nc(C)nn23)cc1 | 14.5% | 26.2% | 13.4% | -6.1% (active) | -2.86% (active) | 0.395% (active) | 34.7% | -10.6% (active) | -20.7% (active)
26 | Clc1ccc(-c2nc(-c3cccs3)cn3ccnc23)cc1 | 70.6% | 85.3% | 45.9% | 60.7% | 91.2% | 59% | 90.5% | 65.3% | 62.4%
27 | CCOC(=O)[C@@H]1[C@H](c2ccccc2)[C@H]([N+](=O)[O-])[C@H](c2cn(-c3ccccc3)nc2C)N1Cc1ccccc1 | 85.5% | 88.8% | 71.7% | 106% | 73.9% | 69% | 97.6% | 59.8% | 51.7%
28 | COc1cc(-c2nc3ccccc3[nH]2)ccc1OCc1nnc(-c2ccc(Br)cc2)o1 | 105% | 85.8% | 79.5% | 130% | 98.6% | 95.5% | 79.6% | 67.9% | 63.8%
29 | CCCCCCOc1ccc(/C=C/C(=O)c2ccc(B(O)O)cc2)cc1 | 78% | 71.4% | 51.6% | 85.2% | 89.5% | 61.5% | 70.4% | 59.1% | 58.3%
30 | CC(C)C[C@H](NC(=O)Cn1ccc2ccccc2c1=O)B(O)O | 63.5% | 75.8% | 50.6% | 11.7% | 29.1% | 40.6% | 30.1% | 15.2% | 9.94% (active)
